# Compounds with a hit are over-represented: about 2.9% of the library has one in this group of screens.
# 14-3-3 Bad PPI – disrupts binding of bovine 14-3-3 zeta to phospho-Bad peptide. inhibition, % at 21.7 µM. actives 0.71% (n = 220,000). P63103. TR-FRET 14-3-3zeta/Dy647-pBad peptide displacement, 1 h;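 active = inhibition above about 70%, limit read from the data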;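 note: 0% = full 14-3-3 plus peptide FRET controls and 100% = background without 14-3-3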
# Target sequence (P63103 whole entry, looked up): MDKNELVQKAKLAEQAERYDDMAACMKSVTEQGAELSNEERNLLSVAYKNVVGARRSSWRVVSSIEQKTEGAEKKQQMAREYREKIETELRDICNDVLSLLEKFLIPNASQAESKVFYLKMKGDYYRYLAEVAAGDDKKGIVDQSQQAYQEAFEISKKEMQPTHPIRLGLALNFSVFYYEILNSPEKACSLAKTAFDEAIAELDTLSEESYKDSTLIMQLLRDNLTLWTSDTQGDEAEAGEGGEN
# Hck Nef HTS – inhibitors of human Hck kinase activated by Nef; P08631; Recombinant Hck-YEEI plus Nef, Z-Lyte FRET kinase assay; AID 463187; inhibition, % at 20 µM; actives 0.68% (n = 220,000);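 active = Hck-Nef kinase inhibition above about 50%, limit read from the data; inactive = inhibition below that limit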;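 note: 0% = DMSO with Hck plus Nef and 100% = Hck alone without Nef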
# Mcl1 Noxa PPI – Mcl-1/Noxa interaction inhibition; Q07820; TR-FRET Mcl-1/Noxa peptide binding, 2 h; inhibition, % at 21.7 µM; actives 1.5% (n = 220,000); AID 1022;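 active = compounds that cut the protein-peptide binding signal by more than 50% relative to plate controls in a single-dose test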;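 note: His-tagged Mcl-1 with rhodamine Noxa BH3 peptide and terbium anti-His antibody; 0% = Mcl-1 plus Noxa peptide wells and 100% = peptide-only wells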
# Target sequence (Q07820 whole entry, looked up): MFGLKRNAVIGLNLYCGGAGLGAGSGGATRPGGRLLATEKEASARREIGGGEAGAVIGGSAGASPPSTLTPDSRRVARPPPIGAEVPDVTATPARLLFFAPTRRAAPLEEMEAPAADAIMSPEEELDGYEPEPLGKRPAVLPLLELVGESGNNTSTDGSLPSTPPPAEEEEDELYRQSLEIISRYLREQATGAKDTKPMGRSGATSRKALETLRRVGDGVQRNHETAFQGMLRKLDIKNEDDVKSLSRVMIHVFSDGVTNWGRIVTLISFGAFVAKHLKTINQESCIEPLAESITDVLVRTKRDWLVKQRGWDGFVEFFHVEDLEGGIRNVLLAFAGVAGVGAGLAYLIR
# Bim-Mcl-1 – human Bim-Mcl-1 interaction inhibition | Bead-based flow cytometry, Bim peptide-Mcl-1 binding | actives 0.1% (n = 190,000) | inhibition, % at 10 µM | AID 1009; in the data active = inhibition above about 40%;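 note: 0% = no compound tracer wells and 100% = peptide blocker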
# Pf gametocyte – kills late stage P. falciparum gametocytes | P. falciparum stage V gametocytes, ATP luminescence, 24 h | inhibition, % at 10.9 µM | actives 0.065% (n = 150,000);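 active = inhibition above the mean plus 3 SD of compounds within the control limits, set per campaign, cut at about 38% in these data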;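 note: 0% = DMSO wells and 100% = medium only without gametocytes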
# Mcl1-Bid inh – disrupts binding of human Mcl-1 to Bid peptide. Q07820. TR-FRET Mcl-1/Bid-Dy647 peptide binding, 1536-well. inhibition, % at 21.7 µM. actives 0.97% (n = 220,000);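 active = compounds that cut the binding signal by more than half at the single screening dose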;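 note: His-tagged Mcl-1 with europium anti-His antibody binding Bid BH3 peptide; 0% = Mcl-1 plus peptide wells and 100% = peptide-only wells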
# Starred values were filed as active, the others as inactive; x = no result given; [ ] = dose if it differs, or a comment.
SMILES,14-3-3 Bad PPI,Hck Nef HTS,Mcl1 Noxa PPI,Bim-Mcl-1,Pf gametocyte,Mcl1-Bid inh
Cc1ccc(CN2C(=O)N/C(=C/c3ccc(-c4ccc(C(=O)O)cc4)o3)C2=O)cc1,20.1,89.3*,66.1*,x,-27.6,-57.9
COc1ccc(CCn2c(=N)c(C(=O)NCc3ccco3)cc3c(=O)n4ccccc4nc32)cc1,0.8,11.8,68.4*,2.0,-7.9,-0.1
COc1ccc(/C=N/NC(=O)C(=O)/C=C2\NC3(CCCC3)Cc3ccccc32)cc1,-4.2,2.7,15.6,-4.0,x,-28.6
O=C(Nc1ccon1)c1cnc2sccn2c1=O,x,3.0,x,-3.0,x,x
Cc1[nH]c(=O)[nH]c(=O)c1S(=O)(=O)Nc1ccc(S(N)(=O)=O)cc1,x,x,x,x,10.9,x
O=C(CCN1C(=O)S/C(=C\c2ccccc2)C1=O)Nc1ccc(S(=O)(=O)Nc2nccs2)cc1,-5.1,1.1,81.6*,-1.0,x,-84.5
CN(CCO)C(=O)C1CCN(c2ncc(C(F)(F)F)cc2Cl)CC1,-5.6,0.8,2.8,-1.0,-26.1,-33.3
CCCC(=O)OCCNc1cc(Sc2nc3ccccc3[nH]2)c2nonc2c1[N+](=O)[O-],-11.8,1.1,51.8*,-1.0,3.1,-62.2
COc1cc(C=O)ccc1OS(=O)(=O)c1ccc(NC(C)=O)cc1,14.0,6.2,5.5,-4.0,6.5,53.2*
c1coc(-c2nnc3sc(Cc4cccs4)nn23)c1,-13.8,1.1,38.8,-2.0,x,-25.2
Nc1nc2nc(-c3cccs3)cc(C(F)(F)F)n2n1,8.3,110.0*,1.6,-2.0,-4.6,7.9
CC1CCc2cc(F)ccc2N1C(=O)C12CCC(C)(C(=O)O1)C2(C)C (centres undefined),91.8*,-5.4,1.8,0.0,-5.3,-0.4
CCOc1cc(NC(=O)c2cccs2)c(OCC)cc1NC(=O)CCC(=O)NCCN1CCOCC1,-3.8,15.0,-10.2,0.0,x,-8.8
COc1ccc(C2N=C(N)N=C(N)N2c2ccc(C)cc2)cc1 (centres undefined),1.2,-19.1,7.0,-2.0,x,-19.2
CCOC(=O)C1CCCN(c2c(N3CCN(c4cccc(Cl)c4)CC3)c(=O)c2=O)C1 (centres undefined),4.8,13.1,-1.4,-4.0,x,86.1*
CCN(CC(=O)Nc1ccc2c(c1)OCCO2)S(=O)(=O)c1cccs1,-3.9,2.8,3.8,-3.0,7.3,64.3*
Oc1cc2c(cc1O)[C@@H](c1ccccc1)CNCC2,-7.3,-4.9,67.3*,7.0,x,-18.7
O=C1C2C3C=CC(C3=C(c3ccccc3)c3ccccc3)C2C(=O)N1Cc1ccccc1 (centres undefined),15.9,2.7,64.4*,0.0,x,20.4
COc1ccc(/C=N/Nc2nc(-c3cccnc3)nc3ccccc23)cc1OC,-0.5,17.9,50.1,x,17.7,-22.4
CCCCCn1c(N)c(-c2nc3ccccc3s2)c2c([N+](=O)[O-])nn(CC)c(=O)c21,2.9,4.2,-6.4,-1.0,x,-5.7
O=C(CSc1nc(-c2ccccc2)cs1)NC(=O)NCc1ccco1,13.7,2.3,5.4,-5.0,x,5.5
CC(C[N+](C)(C)C)OC(=O)C1(c2ccccc2)CCCC1 (centres undefined),2.7,7.7,-18.0,x,-15.3,-41.9
Cc1ccc(C)c(NS(=O)(=O)c2c(C)ccc3nsnc23)c1,-6.8,-0.1,3.5,1.0,x,7.2
Cc1ccc(C)c(NC2=CC(=O)CC(C)(C)C2)c1C#N,75.7*,-1.3,1.3,0.0,12.0,-2.0
CN(C)c1ccc(C(=O)/C=C/c2ccc(Br)cc2)cc1,4.6,2.3,20.1,82.0*,-15.5,-61.0
SMILES,14-3-3 Bad PPI,Hck Nef HTS,Mcl1 Noxa PPI,Bim-Mcl-1,Pf gametocyte,Mcl1-Bid inh
O=C(CSc1nc2c(cnn2-c2ccc(F)cc2)c(=O)[nH]1)N1CCCc2ccccc21,22.8,1.3,-0.9,0.0,x,94.0*
Cc1cc(-c2csc(NC(=O)c3ccc(S(=O)(=O)N(C)C)cc3)n2)c(C)n1-c1ccccc1,-15.5,-0.3,27.5,-1.0,12.6,-14.8
Cc1ccc[n+](CC(=O)c2ccc(NC(=O)c3ccccc3)cc2)c1C,x,x,x,x,-10.3,x
CCN(CC)CCNC(=O)CCc1n[nH]c(=O)c2ccccc12,3.9,1.1,-8.3,0.0,9.9,-52.4
O=[N+]([O-])c1ccc(-c2ccc(/C=N/n3cnnc3)o2)c(Br)c1,x,x,x,x,15.6,x
O=c1[nH]c(-c2ccccc2)nnc1-c1ccccc1,4.0,5.3,1.8,x,-7.0,6.2
COc1cc(/C=C2\C(=O)ON=C2c2ccc(Cl)cc2)ccc1O,x,x,x,x,8.3,x
CCC1(C)Cc2c(sc3nnn(CC(=O)Nc4ccccc4C)c(=O)c23)CO1 (centres undefined),-5.1,0.0,53.5*,0.0,x,18.6
c1csc(CN2CCOCC2)c1,82.8*,1.8,18.5,2.0,x,20.9
Cc1nc2ccccc2nc1N/N=C/c1ccc(O)cc1,-2.3,3.4,2.2,x,-19.8,-23.4
O=C(Nc1ccncc1)c1ccc2c(c1)C(=O)N(CC1CCCO1)C2=O (centres undefined),-2.9,-2.8,13.7,3.0,x,-6.0
c1ccc(-c2nn3c(Cn4nnc5ccccc54)nnc3s2)nc1,7.2,0.8,54.8*,-1.0,-11.8,7.7
N#C/C(=C(O)\C=C\c1ccccc1)c1nc2ccccc2[nH]1,25.6,33.7,67.3*,x,-2.1,49.9
CC1(OC(=O)c2ccc(Cl)nc2)C(=O)C=C2C=C3CCCN3C=C2C1=O (centres undefined),3.6,14.8,58.7*,x,-46.2,-105.7
CCC(=O)Nc1ccc2c(c1)nc(CCN1CCN(c3ccccc3)CC1)n2C,-4.2,6.9,-3.3,x,-7.8,-15.2
CSc1ccc(Cl)c(C(=O)Nc2ccc(N3CCOCC3)cc2)c1,-7.9,13.5,13.8,-4.0,0.0,-57.6
CC1(C)C2CCC(C2)C1(C)NC(=O)CN1CCN(Cc2ccccc2)CC1 (centres undefined),72.3*,17.3,28.9,-3.0,11.0,36.5
Cc1ccc(/C=N/n2c(-c3cccnc3)n[nH]c2=S)s1,-7.2,1.4,51.0*,0.0,-21.2,-47.2
CCCOc1ccc(C(=O)NCC(c2ccco2)N(C)C)cc1OC (centres undefined),-10.8,3.6,-11.1,-5.0,x,94.8*
COc1ccc(/C=N/NC(=O)c2cc(C34CC5CC(CC(C5)C3)C4)[nH]n2)cc1O,7.6,0.7,26.0,-1.0,5.4,-5.6
Cc1ccc(NCc2ccco2)cc1C,71.0*,20.7,14.9,-2.0,6.5,8.7
NC(=O)c1cccn1-c1ncc(C(F)(F)F)cc1Cl,9.1,18.8,13.2,-4.0,-19.3,83.3*
CCc1cc(C)c(O)c(CC)n1,8.6,0.0,-3.3,-6.0,x,-29.6
Cc1c(NC(=O)c2c(O)c3ccccc3n(C)c2=O)c(=O)n(-c2ccccc2)n1C,-16.6,-7.7,-38.4,-2.0,-13.1,-3.6
Cn1cnnc1SCC(=O)Nc1nc(-c2ccccc2)cs1,-2.3,22.8,56.1*,-2.0,12.8,-5.0
O=C(Nc1nc(-c2cccnc2)cs1)c1cccc([N+](=O)[O-])c1,79.2*,21.3,63.1*,-2.0,0.1,26.5
